Assay results as given in PubChem BioAssay (EPA / NIEHS).
Active and inactive are the calls of the source. How the source made its calls: active means hit-call score of the fitted dose curve at least 0.9, where 1 is the maximum; inactive means score below 0.9.

Each compound was assayed on Thrombomodulin, THBD (gene 7056) (assay: BSK_CASM3C_Thrombomodulin: BioMAP Diversity Plus: CASM3C Assay for Thrombomodulin Biomarker Activity (AID 2283051;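 further: thrombomodulin protein level measured by ELISA 24 h after dosing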)). Details: primary human coronary artery smooth muscle cells; actives raise or lower the signal.

| SMILES | outcome | AC50 |
| --- | --- | --- |
| CN(c1nccc(=O)[nH]1)C1CCN(c2nc3ccccc3n2Cc2ccc(F)cc2)CC1 | inactive |  |
| CCCCCCCCCCCCCCCC(=O)OC/C=C(C)/C=C/C=C(C)/C=C/C1=C(C)CCCC1(C)C | inactive |  |
| CC(=O)c1c(C)c([N+](=O)[O-])c(C(C)(C)C)c([N+](=O)[O-])c1C | inactive |  |
| CC(=O)C1(C)CC2=C(CCCC2(C)C)CC1C (centres undefined) | inactive |  |
| Oc1c(Cl)cc(Cl)c(Cl)c1Cc1c(O)c(Cl)cc(Cl)c1Cl | inactive |  |
| CCN(CC)C(=O)N(CC)CC | inactive |  |
| CC1(C)C2=CCCC(C)(C)[C@]23CC[C@H]1C3 | inactive |  |
| COc1ccc(CCN2CCC(Nc3nc4ccccc4n3Cc3ccc(F)cc3)CC2)cc1 | inactive |  |
| COc1ccc(OC)c(N=Nc2c(O)ccc3ccccc23)c1 | inactive |  |
| CC(C)(C)CC(C)(C)c1ccc(OCCOCC[N+](C)(C)Cc2ccccc2)cc1 |  | 6.62 µM (active) |
| O=C1OC2(c3ccccc31)c1ccc(O)c(Br)c1Oc1c2ccc(O)c1Br | inactive |  |
| c1ccc2cc(Nc3ccc(Nc4ccc5ccccc5c4)cc3)ccc2c1 | inactive |  |
| C1=CC2C3C=CC(C3)C2C1 (centres undefined) | inactive |  |
| O=C1c2ccccc2C(=O)c2c(O)ccc(O)c21 | inactive |  |
| C=CC(C)(O)CCC=C(C)C (centres undefined) | inactive |  |
| C=C(C)C(=O)OCCOCCOCCOCCOC(=O)C(=C)C | inactive |  |
| CS(=O)(=O)OCCCCOS(C)(=O)=O | inactive |  |
| CCCCN(CCCC)C(=O)N(CCCC)CCCC | inactive |  |
| Cc1cc(CCC(=O)OCCOCCOCCOC(=O)CCc2cc(C)c(O)c(C(C)(C)C)c2)cc(C(C)(C)C)c1O | inactive |  |
| CC(CN=Cc1ccccc1O)N=Cc1ccccc1O (centres undefined) | inactive |  |
| C=C(C)C(=O)OCC(CC)(COC(=O)C(=C)C)COC(=O)C(=C)C | inactive |  |
| CS(=O)(=O)c1ccc(C2=C(c3ccccc3)C(=O)OC2)cc1 | inactive |  |
| CCC(C)c1cc([N+](=O)[O-])cc([N+](=O)[O-])c1OC(=O)OC(C)C (centres undefined) |  | 36.8 µM (active) |

These compounds were tested on Tissue Factor, F3 (gene 2152) (assay: BSK_CASM3C_TissueFactor: BioMAP Diversity Plus: CASM3C Assay for Tissue Factor Biomarker Activity (AID 2283052;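 further: cell surface tissue factor protein level read by ELISA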)). Details: primary human coronary artery smooth muscle cells; actives raise or lower the signal.

| SMILES | outcome | AC50 |
| --- | --- | --- |
| CN(c1nccc(=O)[nH]1)C1CCN(c2nc3ccccc3n2Cc2ccc(F)cc2)CC1 | inactive |  |
| CCCCCCCCCCCCCCCC(=O)OC/C=C(C)/C=C/C=C(C)/C=C/C1=C(C)CCCC1(C)C | inactive |  |
| CC(=O)c1c(C)c([N+](=O)[O-])c(C(C)(C)C)c([N+](=O)[O-])c1C | inactive |  |
| CC(=O)C1(C)CC2=C(CCCC2(C)C)CC1C (centres undefined) |  | 11.6 µM (active) |
| Oc1c(Cl)cc(Cl)c(Cl)c1Cc1c(O)c(Cl)cc(Cl)c1Cl |  | 1.73 µM (active) |
| CCN(CC)C(=O)N(CC)CC | inactive |  |
| CC1(C)C2=CCCC(C)(C)[C@]23CC[C@H]1C3 |  | 30.9 µM (active) |
| COc1ccc(CCN2CCC(Nc3nc4ccccc4n3Cc3ccc(F)cc3)CC2)cc1 | inactive |  |
| COc1ccc(OC)c(N=Nc2c(O)ccc3ccccc23)c1 | inactive |  |
| CC(C)(C)CC(C)(C)c1ccc(OCCOCC[N+](C)(C)Cc2ccccc2)cc1 |  | 5 µM (active) |
| O=C1OC2(c3ccccc31)c1ccc(O)c(Br)c1Oc1c2ccc(O)c1Br | inactive |  |
| c1ccc2cc(Nc3ccc(Nc4ccc5ccccc5c4)cc3)ccc2c1 | inactive |  |
| C1=CC2C3C=CC(C3)C2C1 (centres undefined) | inactive |  |
| O=C1c2ccccc2C(=O)c2c(O)ccc(O)c21 | inactive |  |
| C=CC(C)(O)CCC=C(C)C (centres undefined) | inactive |  |
| C=C(C)C(=O)OCCOCCOCCOCCOC(=O)C(=C)C | inactive |  |
| CS(=O)(=O)OCCCCOS(C)(=O)=O | inactive |  |
| CCCCN(CCCC)C(=O)N(CCCC)CCCC |  | 11.7 µM (active) |
| Cc1cc(CCC(=O)OCCOCCOCCOC(=O)CCc2cc(C)c(O)c(C(C)(C)C)c2)cc(C(C)(C)C)c1O | inactive |  |
| CC(CN=Cc1ccccc1O)N=Cc1ccccc1O (centres undefined) | inactive |  |
| C=C(C)C(=O)OCC(CC)(COC(=O)C(=C)C)COC(=O)C(=C)C |  | 8.08 µM (active) |
| CS(=O)(=O)c1ccc(C2=C(c3ccccc3)C(=O)OC2)cc1 | inactive |  |
| CCC(C)c1cc([N+](=O)[O-])cc([N+](=O)[O-])c1OC(=O)OC(C)C (centres undefined) |  | 12.1 µM (active) |

These compounds were tested on Interferon-gamma inducible Protein 10 (IP10), CXCL10 (gene 3627) (assay: BSK_hDFCGF_IP10: BioMAP Diversity Plus: hDFCGF Assay for Interferon-gamma inducible Protein 10 (IP10) Biomarker Activity (AID 2283053)). Details: primary human foreskin fibroblasts; actives raise or lower the signal.
Procedure, shortened: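 Human foreskin fibroblast primary cells (hDFCGF system) were dosed with chemical and assayed at 24 h; IP-10 measured by ELISA. Activity fitted bidirectionally relative to DMSO negative control as baseline.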

| SMILES | outcome | AC50 |
| --- | --- | --- |
| CN(c1nccc(=O)[nH]1)C1CCN(c2nc3ccccc3n2Cc2ccc(F)cc2)CC1 | inactive |  |
| CCCCCCCCCCCCCCCC(=O)OC/C=C(C)/C=C/C=C(C)/C=C/C1=C(C)CCCC1(C)C | inactive |  |
| CC(=O)c1c(C)c([N+](=O)[O-])c(C(C)(C)C)c([N+](=O)[O-])c1C | inactive |  |
| CC(=O)C1(C)CC2=C(CCCC2(C)C)CC1C (centres undefined) |  | 13.8 µM (active) |
| Oc1c(Cl)cc(Cl)c(Cl)c1Cc1c(O)c(Cl)cc(Cl)c1Cl |  | 2.82 µM (active) |
| CCN(CC)C(=O)N(CC)CC | inactive |  |
| CC1(C)C2=CCCC(C)(C)[C@]23CC[C@H]1C3 |  | 34.9 µM (active) |
| COc1ccc(CCN2CCC(Nc3nc4ccccc4n3Cc3ccc(F)cc3)CC2)cc1 | inactive |  |
| COc1ccc(OC)c(N=Nc2c(O)ccc3ccccc23)c1 |  | 3.71 µM (active) |
| CC(C)(C)CC(C)(C)c1ccc(OCCOCC[N+](C)(C)Cc2ccccc2)cc1 |  | 8.05 µM (active) |
| O=C1OC2(c3ccccc31)c1ccc(O)c(Br)c1Oc1c2ccc(O)c1Br |  | 20 µM (active) |
| c1ccc2cc(Nc3ccc(Nc4ccc5ccccc5c4)cc3)ccc2c1 | inactive |  |
| C1=CC2C3C=CC(C3)C2C1 (centres undefined) | inactive |  |
| O=C1c2ccccc2C(=O)c2c(O)ccc(O)c21 | inactive |  |
| C=CC(C)(O)CCC=C(C)C (centres undefined) | inactive |  |
| C=C(C)C(=O)OCCOCCOCCOCCOC(=O)C(=C)C | inactive |  |
| CS(=O)(=O)OCCCCOS(C)(=O)=O | inactive |  |
| CCCCN(CCCC)C(=O)N(CCCC)CCCC |  | 11.1 µM (active) |
| Cc1cc(CCC(=O)OCCOCCOCCOC(=O)CCc2cc(C)c(O)c(C(C)(C)C)c2)cc(C(C)(C)C)c1O | inactive |  |
| CC(CN=Cc1ccccc1O)N=Cc1ccccc1O (centres undefined) | inactive |  |
| C=C(C)C(=O)OCC(CC)(COC(=O)C(=C)C)COC(=O)C(=C)C |  | 33.8 µM (active) |
| CS(=O)(=O)c1ccc(C2=C(c3ccccc3)C(=O)OC2)cc1 | inactive |  |
| CCC(C)c1cc([N+](=O)[O-])cc([N+](=O)[O-])c1OC(=O)OC(C)C (centres undefined) |  | 8.25 µM (active) |
